Columns and labels:
Test in all cases: log2 ratio of Biotin-Ahx-Ub-VS probe labelling (fragment/DMSO); higher = less target engagement (more negative = stronger competition), active = hit call of the paper (q ≤ 0.05, log2 ratio ≤ -1)
Conditions in all cases: compound concentration: 200 uM; treatment time: 3 h
[1] = target: T1, USP19 (UniProt O94966)
T1 sequence (whole entry): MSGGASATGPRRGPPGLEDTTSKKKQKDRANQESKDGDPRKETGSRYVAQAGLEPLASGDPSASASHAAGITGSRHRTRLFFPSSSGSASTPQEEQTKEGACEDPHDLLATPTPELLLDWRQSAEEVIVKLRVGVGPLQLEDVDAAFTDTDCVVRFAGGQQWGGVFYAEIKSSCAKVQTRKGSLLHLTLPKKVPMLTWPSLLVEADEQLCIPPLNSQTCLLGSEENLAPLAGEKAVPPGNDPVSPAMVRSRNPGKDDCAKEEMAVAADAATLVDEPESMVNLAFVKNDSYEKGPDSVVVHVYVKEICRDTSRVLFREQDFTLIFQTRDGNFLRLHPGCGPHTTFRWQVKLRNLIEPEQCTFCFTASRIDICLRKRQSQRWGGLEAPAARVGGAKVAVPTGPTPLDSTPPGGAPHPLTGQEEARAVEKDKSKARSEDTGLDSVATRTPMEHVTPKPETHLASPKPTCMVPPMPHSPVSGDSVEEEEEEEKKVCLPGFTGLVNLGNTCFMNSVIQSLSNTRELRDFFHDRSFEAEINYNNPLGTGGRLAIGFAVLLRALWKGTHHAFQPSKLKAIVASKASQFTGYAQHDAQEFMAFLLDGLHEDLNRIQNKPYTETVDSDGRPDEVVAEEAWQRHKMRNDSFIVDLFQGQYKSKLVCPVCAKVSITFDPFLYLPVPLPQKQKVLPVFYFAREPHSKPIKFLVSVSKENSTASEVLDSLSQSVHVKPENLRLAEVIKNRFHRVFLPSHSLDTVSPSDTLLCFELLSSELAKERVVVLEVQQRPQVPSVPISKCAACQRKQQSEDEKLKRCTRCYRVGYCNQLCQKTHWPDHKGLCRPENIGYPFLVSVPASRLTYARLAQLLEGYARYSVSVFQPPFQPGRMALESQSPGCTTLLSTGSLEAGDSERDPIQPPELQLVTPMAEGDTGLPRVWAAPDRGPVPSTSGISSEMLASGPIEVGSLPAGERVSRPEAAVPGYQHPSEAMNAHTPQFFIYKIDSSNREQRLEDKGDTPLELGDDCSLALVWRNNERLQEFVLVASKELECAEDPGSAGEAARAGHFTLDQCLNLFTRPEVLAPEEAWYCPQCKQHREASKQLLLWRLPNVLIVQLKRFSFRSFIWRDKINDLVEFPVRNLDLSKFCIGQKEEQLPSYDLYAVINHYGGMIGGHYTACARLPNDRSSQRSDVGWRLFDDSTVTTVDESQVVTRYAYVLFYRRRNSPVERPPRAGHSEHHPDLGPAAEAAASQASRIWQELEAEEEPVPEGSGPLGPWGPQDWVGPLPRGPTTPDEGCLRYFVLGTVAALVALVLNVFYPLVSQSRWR
Method in brief: (§1)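 HEK293T lysate (495 µg per sample, in Tris/CHAPS/IGEPAL buffer with protease inhibitors) was exposed in triplicate for 3 h to fragment at 200 µM or to vehicle, then to Biotin-Ahx-Ub-VS at 0.5 µM final for 1 h. Labelled DUBs were enriched on NeutrAvidin, digested with LysC and trypsin, and analysed by diaPASEF LC-MS/MS. Spectronaut label-free quantities were normalised to the global median, and values are average log2 ratios of fragment over vehicle from an unpaired t-test. Only proteins with ≥2 unique peptides were used.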

[2] = target: T2, USP22 (UniProt Q9UPT9)
T2 sequence (whole entry): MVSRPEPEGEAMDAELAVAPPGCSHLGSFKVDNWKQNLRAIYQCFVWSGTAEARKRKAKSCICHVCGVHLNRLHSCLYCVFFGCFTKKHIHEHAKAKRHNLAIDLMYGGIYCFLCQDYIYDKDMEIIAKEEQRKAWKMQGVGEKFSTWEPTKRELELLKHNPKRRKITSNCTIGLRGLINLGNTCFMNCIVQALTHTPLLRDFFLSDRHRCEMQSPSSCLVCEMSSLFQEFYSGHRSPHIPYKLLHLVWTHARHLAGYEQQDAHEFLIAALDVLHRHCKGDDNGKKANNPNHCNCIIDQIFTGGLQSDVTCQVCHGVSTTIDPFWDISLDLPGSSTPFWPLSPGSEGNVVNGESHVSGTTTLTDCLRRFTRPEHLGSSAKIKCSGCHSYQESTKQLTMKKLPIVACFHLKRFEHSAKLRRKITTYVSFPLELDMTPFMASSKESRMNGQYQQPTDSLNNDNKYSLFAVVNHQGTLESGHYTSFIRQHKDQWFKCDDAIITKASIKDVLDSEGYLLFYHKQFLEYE
Method in brief: as §1

[3] = target: USP24 (UniProt Q9UPU5)
Sequence of USP24 (Q9UPU5 whole entry): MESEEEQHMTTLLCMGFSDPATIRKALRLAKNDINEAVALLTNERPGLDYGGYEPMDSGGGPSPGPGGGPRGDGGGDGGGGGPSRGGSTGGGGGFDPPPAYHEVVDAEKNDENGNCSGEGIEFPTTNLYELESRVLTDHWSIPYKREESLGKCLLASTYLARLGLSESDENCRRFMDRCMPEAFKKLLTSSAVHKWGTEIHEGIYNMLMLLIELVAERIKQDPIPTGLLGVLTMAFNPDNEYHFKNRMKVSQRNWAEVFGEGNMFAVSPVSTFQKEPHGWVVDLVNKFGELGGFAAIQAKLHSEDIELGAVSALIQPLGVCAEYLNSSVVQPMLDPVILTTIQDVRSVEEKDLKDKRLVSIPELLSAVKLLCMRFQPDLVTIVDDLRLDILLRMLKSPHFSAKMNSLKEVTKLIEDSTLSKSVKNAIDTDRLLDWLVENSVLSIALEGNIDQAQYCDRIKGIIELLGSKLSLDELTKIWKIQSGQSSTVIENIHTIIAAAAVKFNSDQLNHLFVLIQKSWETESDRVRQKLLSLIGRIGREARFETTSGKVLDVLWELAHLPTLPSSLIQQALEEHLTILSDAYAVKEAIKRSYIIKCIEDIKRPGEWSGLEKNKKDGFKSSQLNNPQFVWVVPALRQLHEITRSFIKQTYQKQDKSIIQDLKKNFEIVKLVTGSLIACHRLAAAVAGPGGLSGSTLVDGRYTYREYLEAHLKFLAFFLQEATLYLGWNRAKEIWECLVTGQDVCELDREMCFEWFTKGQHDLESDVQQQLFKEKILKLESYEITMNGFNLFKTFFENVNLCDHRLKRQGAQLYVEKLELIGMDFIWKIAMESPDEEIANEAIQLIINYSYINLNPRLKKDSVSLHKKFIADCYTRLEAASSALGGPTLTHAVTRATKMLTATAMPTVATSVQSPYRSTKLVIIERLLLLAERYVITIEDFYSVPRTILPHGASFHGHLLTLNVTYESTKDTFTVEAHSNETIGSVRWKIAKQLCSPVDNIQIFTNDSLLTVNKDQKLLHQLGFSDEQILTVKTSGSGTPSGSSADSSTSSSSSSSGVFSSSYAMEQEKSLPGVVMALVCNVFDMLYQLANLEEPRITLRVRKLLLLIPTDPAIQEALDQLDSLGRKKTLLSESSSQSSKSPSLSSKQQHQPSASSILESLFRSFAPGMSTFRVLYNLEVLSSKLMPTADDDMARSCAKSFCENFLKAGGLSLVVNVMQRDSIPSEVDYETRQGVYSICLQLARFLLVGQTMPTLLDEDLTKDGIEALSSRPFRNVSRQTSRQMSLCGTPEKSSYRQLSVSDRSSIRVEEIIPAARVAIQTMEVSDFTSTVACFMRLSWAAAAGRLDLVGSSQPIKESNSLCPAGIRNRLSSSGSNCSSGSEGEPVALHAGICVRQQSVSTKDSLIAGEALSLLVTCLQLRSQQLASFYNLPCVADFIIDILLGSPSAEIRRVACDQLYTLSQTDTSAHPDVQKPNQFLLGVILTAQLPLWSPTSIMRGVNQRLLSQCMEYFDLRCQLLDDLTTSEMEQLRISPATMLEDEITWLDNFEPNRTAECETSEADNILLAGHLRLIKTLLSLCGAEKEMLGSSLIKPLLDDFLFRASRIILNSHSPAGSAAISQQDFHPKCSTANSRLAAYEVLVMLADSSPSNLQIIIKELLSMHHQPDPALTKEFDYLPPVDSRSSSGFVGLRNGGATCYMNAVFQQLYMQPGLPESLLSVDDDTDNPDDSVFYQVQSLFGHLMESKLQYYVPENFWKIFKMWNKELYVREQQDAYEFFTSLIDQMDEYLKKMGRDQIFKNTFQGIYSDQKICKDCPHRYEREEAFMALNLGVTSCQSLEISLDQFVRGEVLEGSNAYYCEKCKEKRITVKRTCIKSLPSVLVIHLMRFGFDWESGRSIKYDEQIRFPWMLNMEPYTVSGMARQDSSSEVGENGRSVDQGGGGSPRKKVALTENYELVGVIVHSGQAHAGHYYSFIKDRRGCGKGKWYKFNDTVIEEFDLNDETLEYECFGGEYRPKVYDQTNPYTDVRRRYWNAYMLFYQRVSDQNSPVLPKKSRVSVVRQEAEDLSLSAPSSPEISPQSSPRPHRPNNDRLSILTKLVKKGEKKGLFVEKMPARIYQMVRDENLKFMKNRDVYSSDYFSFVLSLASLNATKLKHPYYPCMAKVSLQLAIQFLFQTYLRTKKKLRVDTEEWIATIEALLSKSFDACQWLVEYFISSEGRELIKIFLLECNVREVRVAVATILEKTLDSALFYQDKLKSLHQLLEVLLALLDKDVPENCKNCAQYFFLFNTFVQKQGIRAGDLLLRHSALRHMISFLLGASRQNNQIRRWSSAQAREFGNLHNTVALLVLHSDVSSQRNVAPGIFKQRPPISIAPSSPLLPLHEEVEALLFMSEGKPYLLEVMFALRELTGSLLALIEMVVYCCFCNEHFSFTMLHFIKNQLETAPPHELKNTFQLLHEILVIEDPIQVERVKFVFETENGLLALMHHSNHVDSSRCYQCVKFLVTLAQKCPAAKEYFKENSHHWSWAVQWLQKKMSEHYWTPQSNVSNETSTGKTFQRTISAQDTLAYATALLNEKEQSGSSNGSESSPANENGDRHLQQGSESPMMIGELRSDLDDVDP
Method in brief: as §1

[4] = target: T3, USP25 (UniProt Q9UHP3)
T3 sequence (whole entry): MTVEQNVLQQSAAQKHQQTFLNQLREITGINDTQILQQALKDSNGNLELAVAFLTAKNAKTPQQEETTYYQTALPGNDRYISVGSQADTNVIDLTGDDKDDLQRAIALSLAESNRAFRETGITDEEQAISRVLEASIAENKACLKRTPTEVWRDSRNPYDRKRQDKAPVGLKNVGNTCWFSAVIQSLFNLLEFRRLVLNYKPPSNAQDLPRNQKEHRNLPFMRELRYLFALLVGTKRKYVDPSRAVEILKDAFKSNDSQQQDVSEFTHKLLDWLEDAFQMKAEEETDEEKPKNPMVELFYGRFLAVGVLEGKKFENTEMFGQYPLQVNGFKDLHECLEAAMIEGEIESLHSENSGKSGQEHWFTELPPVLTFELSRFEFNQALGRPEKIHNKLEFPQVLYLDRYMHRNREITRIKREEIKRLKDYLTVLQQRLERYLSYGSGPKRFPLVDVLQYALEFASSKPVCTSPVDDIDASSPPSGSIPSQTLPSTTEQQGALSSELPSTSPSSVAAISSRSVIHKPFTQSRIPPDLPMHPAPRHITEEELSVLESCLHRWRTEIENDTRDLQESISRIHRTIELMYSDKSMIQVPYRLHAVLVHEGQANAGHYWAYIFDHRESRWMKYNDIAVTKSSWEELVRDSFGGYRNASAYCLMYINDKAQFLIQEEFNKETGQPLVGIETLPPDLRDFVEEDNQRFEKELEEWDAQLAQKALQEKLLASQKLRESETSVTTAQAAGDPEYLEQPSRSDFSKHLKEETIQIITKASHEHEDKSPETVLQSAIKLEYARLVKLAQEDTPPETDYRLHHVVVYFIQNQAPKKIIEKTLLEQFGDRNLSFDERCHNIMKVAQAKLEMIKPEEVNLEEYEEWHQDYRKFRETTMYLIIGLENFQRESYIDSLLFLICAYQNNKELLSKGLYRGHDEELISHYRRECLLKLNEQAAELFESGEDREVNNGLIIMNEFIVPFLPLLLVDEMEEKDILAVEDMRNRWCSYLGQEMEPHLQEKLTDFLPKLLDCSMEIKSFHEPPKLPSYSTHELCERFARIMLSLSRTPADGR
Method in brief: as §1

[5] = target: T4, USP28 (UniProt Q96RU2)
T4 sequence (whole entry): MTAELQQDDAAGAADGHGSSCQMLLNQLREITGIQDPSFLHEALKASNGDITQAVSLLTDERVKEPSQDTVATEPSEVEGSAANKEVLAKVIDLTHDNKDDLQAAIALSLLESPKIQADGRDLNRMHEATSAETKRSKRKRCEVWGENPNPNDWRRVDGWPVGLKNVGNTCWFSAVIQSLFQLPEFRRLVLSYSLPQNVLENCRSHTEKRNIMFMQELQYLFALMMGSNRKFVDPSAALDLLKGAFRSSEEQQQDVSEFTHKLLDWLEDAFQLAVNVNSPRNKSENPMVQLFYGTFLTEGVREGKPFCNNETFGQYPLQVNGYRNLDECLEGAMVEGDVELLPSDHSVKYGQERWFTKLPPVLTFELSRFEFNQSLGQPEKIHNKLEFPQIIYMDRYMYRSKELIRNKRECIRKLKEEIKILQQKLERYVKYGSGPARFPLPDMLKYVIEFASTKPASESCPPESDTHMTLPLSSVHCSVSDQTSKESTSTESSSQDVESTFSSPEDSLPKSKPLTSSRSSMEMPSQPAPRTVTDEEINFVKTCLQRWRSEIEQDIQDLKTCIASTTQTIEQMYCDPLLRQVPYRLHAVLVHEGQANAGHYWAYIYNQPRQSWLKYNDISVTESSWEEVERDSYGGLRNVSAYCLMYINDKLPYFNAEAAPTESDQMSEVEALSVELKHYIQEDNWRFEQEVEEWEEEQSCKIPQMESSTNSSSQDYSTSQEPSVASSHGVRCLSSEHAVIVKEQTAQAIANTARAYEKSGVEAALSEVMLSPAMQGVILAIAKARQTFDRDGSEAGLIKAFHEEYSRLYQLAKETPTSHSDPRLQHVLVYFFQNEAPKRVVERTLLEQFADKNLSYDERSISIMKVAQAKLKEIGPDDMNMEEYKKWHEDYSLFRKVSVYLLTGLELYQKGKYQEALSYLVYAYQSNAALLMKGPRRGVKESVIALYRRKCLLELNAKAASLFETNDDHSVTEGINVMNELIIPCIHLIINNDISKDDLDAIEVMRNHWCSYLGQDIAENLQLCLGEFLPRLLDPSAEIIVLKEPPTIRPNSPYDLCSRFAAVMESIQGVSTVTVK
Method in brief: as §1

Measured: log2 ratio of Biotin-Ahx-Ub-VS probe labelling

Cc1ccc(C(=O)NCCNC(=O)CCl)cc1
inactive: [1] -0.26 | [2] -0.00216 | [3] -0.352 | [4] -0.498 | [5] -0.493

Source: the supplement of paper PMC11732987, “Enantioselective OTUD7B fragment discovery through chemoproteomics screening and high-throughput optimisation” (Communications Chemistry, 2025)
